In the library only some 21% were active in any assay of this set; here they are far more common.
CHX counter – counter-screen for Shiga toxin inhibitors: cycloheximide protein synthesis inhibition; cell reporter, cycloheximide protein synthesis inhibition counterscreen; max response, %; actives 12% (n = 300,000); in the data active means max response mostly above about 13%, no sharp cut-off; inactive means mostly below about 14%; further: read at 38.3 µM for the half of the compounds with a filed dose; 0% is about no effect
NS1 function inh – influenza NS1 inhibition; Potency, µM (highest dose often 46.1 µM), for inactives: at the top dose activity, positive = more growth; AID 2326; actives 0.4% (n = 270,000); calls by dose curve; further: potency means the concentration at half of the fitted maximal effect; actives are rising curves; nearly all actives have a fitted effect of over 50% in size
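OD600 was taken as the measure of yeast growth restored by compound in an NS1-expressing S. cerevisiae strain. Cells had been washed out of glucose medium and diluted 1:100 into galactose -URA medium, pH 6.0.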
Pf growth 96h – P. falciparum growth inhibition at 96 hour, primary screen for plastid delayed-death inhibitors. Potency, µM (highest dose often 28.7 µM), without a hit: at the highest dose activity change, negative = inhibition, actives largely listed as inhibitors. AID 504834. P. falciparum luciferase reporter growth, 96 h. actives 6.9% (n = 320,000); further: potency means the concentration at half of the fitted maximal effect; on the % scale 0 is the no-effect control and ±100 the full control effect
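Two parasite generations (96 h, 37 C, 5% CO2) of compound exposure in infected erythrocytes (0.05% parasitemia, 2% hematocrit). Luciferase-reporter P. falciparum; decreased luminescence indicates inhibited growth, aimed at apicoplast-acting delayed death.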
Pf growth 48h – P. falciparum growth inhibition at 48 hours (one generation) | P. falciparum luciferase growth in erythrocytes, 48 h | Potency, µM (series often up to 28.7 µM), for inactives: at the highest dose activity change, negative = inhibition, usual class: inhibitors | actives 5.9% (n = 310,000) | AID 504832; further: potency means the concentration at half of the fitted maximal effect; on the % scale 0 is the no-effect control and ±100 the full control effect
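Luminescence readout; reporter = integrated firefly luciferase in P. falciparum. RBC culture at 2% hematocrit, 0.1% parasitemia final, 37 C/5% CO2; decreased signal taken as growth inhibition.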
Shiga toxin inh – Shiga toxin inhibition; Vero cells, Shiga toxin protein synthesis inhibition reporter; inhibition, % at 38.7 µM; actives 9.2% (n = 290,000); AID 2315; in the data active means inhibition mostly above about 28%, no sharp cut-off; inactive means mostly below about 43%; further: 0% is about no effect
Active calls of the source: *; i = inactive; ? = inconclusive; · = no result given; [ ] = remark or other dose. Unless noted, the call rests on the fitted dose curve; in most records, active means well fitted inhibition curve with a large enough effect; inconclusive means small, poorly fitted or top-dose-only effect, or another doubt; inactive means no such curve, though single readings can be large or run the other way.

SMILES	CHX counter	NS1 function inh	Pf growth 96h	Pf growth 48h	Shiga toxin inh
COc1cccc(/C=N/NC(=S)Nc2cccc(C(=O)O)c2)c1O	13.1	·	?	i	29.8
COC(=O)C1=NN(C(=O)c2cccc(Cl)c2)C(O)(C(C)(C)C)C1 (stereo unspecified)	50.9*	-29.6%	39.1%	11.2%	91.9*
CCCCOc1ccc(N=Nc2ccc(N)nc2N)cn1	17.8*	-6.8%	217.4%	225.9%	28.6
COc1ccc(-c2cc(=O)n(-c3ccc([N+](=O)[O-])cc3)[nH]2)cc1	5.0	11.7%	-11.2%	?	22.7
COc1ccccc1Oc1nc([N+](=O)[O-])nn1CC(N)=O	-1.6	1.9%	?	-1.9%	-14.9
COc1cc(OC)c2nc(C)c3c(c2c1)N(c1ccc(O)cc1)CC3	1.3	8.2%	13.1µM*	?	-2.0
COc1ccc(C)cc1NC(=O)NCc1ccco1	1.9	-0.5%	?	-10.3%	-2.6
CN(C)CCNc1ccccn1	·	-3.1%	·	·	·
O=c1c2sc(-c3ccccc3)cc2nc2n1CCC2	23.8*	-49.8%	424.7%	240.3%	25.6*
COC(=O)c1ccc(COc2ccc(C=O)cc2OC)o1	11.0	9.1%	-3.6%	23.1%	4.1
CCN(CC)S(=O)(=O)c1ccc(NC(=O)CNC2CCCCC2)cc1	-3.2	-0.6%	-9.7%	-16.0%	-12.8
CCCCCC(=O)Nc1ccc(N2CCN(CC)CC2)c(Cl)c1	59.6*	-3.3%	11.1%	9.0%	103.3*
Cn1c2ccccc2c2nnc(SCCN3CCOCC3)nc21	15.9*	2.0%	-56.6%	33.4%	30.1
Cc1ccccc1NC(=S)NC(=O)CCc1ccccc1	16.8*	-16.1%	?	?	18.5
COc1cc(CCC(=O)N2CCN(S(=O)(=O)c3ccc(C)c(C)c3)CC2)cc(OC)c1OC	0.3	-5.5%	4.65µM*	?	-5.4
Cc1cc(C)cc(NC(=O)C2CCN(S(=O)(=O)c3c(C)n[nH]c3C)CC2)c1	-2.2	-10.2%	-9.7%	7.8%	-12.4
Cc1cc(C)c(OCC(=O)Nc2ccc3c(c2)OCO3)cc1C	21.2*	1.7%	38.3%	23.6%	16.4
CCOC(=O)N1CCN(C(=O)COC(=O)c2ccccc2NCCO)CC1	·	·	-4.7%	0.1%	·
O=c1oc(CCCO)cc2ccc(/C=C/c3cccc([N+](=O)[O-])c3)cc12	·	·	21.2%	95.0%	·
CCOC(=O)N1CCN(C(=O)c2cc(COc3ccc(OC)cc3Cl)on2)CC1	69.5*	-37.1%	?	?	105.2*
CC(C)(C)c1ccc(Cn2c(=N)n(CC(O)c3ccco3)c3ccccc32)cc1 (stereo unspecified)	-8.4	2.0%	11.7µM*	2.33µM*	-22.0
O=C(COC(=O)c1cccs1)Nc1ccccc1	50.8*	-8.2%	-13.8%	-7.8%	108.8*
CCN(CC(O)Cn1c2ccccc2c2ccccc21)S(=O)(=O)c1ccc(F)cc1 (stereo unspecified)	6.8	8.0%	13.1µM*	·	-17.0
Cc1ccc(SCC(=O)c2c(C)[nH]c3ccccc23)cc1	12.8*	-4.2%	-100.1%	?	35.0
CS(=O)(=O)Nc1ccc(C(=O)NCCc2ccccc2)cc1	30.6*	-5.8%	·	193.7%	69.2*
SMILES	CHX counter	NS1 function inh	Pf growth 96h	Pf growth 48h	Shiga toxin inh
COc1ccc(C(=O)C2CCCN(C(=O)C3CCOCC3)C2)c(C)c1 (stereo unspecified)	-1.5	3.5%	-9.3%	65.5%	1.1
CCOC(=O)c1ccc(NC(=O)CSc2nc3ncccc3[nH]2)cc1	23.2*	9.4%	?	22.9%	16.2*
CCOCCn1c(CN2CCN(C(=O)c3ccco3)CC2)nc2c1c(=O)n(C)c(=O)n2C	0.5	8.5%	-17.5%	-13.4%	0.7
Cc1cccc(-c2nc3ccccc3c(=O)[nH]2)c1	23.5*	2.7%	12.5%	-9.8%[0.00184 µM]	73.2*
Cc1nc(Nc2ccccc2)sc1C(=O)Nc1ccccc1	39.3*	-3.0%	?	?	58.6*
Cc1ccccc1C(=O)c1cccn1CC(=O)NC1CCCC(C)C1C (stereo unspecified)	-2.3	-26.9%	57.0%	-19.3%	-11.6
C/C(=N\Nc1nc(-c2cc(C)ccc2C)cs1)c1cc2ccccc2oc1=O	0.6	26.7%	22.3%	-12.4%	2.2
CCc1ccc(/C=N/NC(=O)c2nnn(-c3nonc3N)c2C(C)C)cc1	-1.8	15.9%	?	6.6%	17.8
O=C(Nc1ccc(-c2cn3ccccc3n2)cc1)c1ccc(Cl)cc1	-9.3	9.0%	?	9.7%	9.0
Cc1c(Cl)ccc2c1NC(=O)[C@]21N[C@@H](Cc2ccccc2)[C@H]2C(=O)N(c3ccc(F)cc3)C(=O)[C@H]21	-2.5	15.1%	·	?	-18.3
[O-]/[N+](=C\c1cccc(Br)c1)c1ccccc1	43.9*	·	3.7%	81.7%	82.2*
COc1ccc(/C=N/OCC(=O)Nc2nc3ccccc3s2)cc1OC	20.1*	2.0%	-5.5%	23.5%	13.2
CC(=O)c1ccc(NC(=O)C2C3C=CC(C3=C(c3ccccc3)c3ccccc3)C2C(=O)O)cc1 (stereo unspecified)	-2.9	·	?	?	-12.5
CCN(CC)C(=O)c1cc(-c2ccc3c(c2)OCO3)on1	61.7*	1.1%	?	159.6%	77.2*
CC(Sc1nc2ccc(C(=O)c3ccccc3)cc2[nH]1)C(=O)O (stereo unspecified)	-0.7	11.3%	18.7%	?	10.8
Cc1cccc(NC(=S)/N=C(\N)Nc2nc(C)c3cc(C)ccc3n2)c1	-2.4	?	?	?	-5.2
Cc1ccc(C(=O)CCC2CCCC2=O)cc1 (stereo unspecified)	50.0*	-2.1%	87.1%	96.5%	53.2*
CN(C)CCCNCCCNC(=O)c1ccncc1	-4.2	5.6%	?	0.4%	-13.4
Cc1ccc(N(C(=O)c2csnn2)C(C(=O)NC2CCCCC2)c2cccnc2)cc1C (stereo unspecified)	-2.8	7.9%	20.2%	?	-1.4
O=C(CSc1nccc(=O)[nH]1)c1c[nH]c2ccccc12	-1.4	3.3%	0.0%	5.4%	8.6
Cc1cc(C(F)F)nn1CC(=O)NCc1ccccc1F	-2.3	2.4%	0.2%	4.2%	-8.4
COc1ccccc1C1CCN(c2ccc([N+](=O)[O-])c(OC)c2)CC1	34.7*	0.7%	0.0%	-13.0%	64.4*
CC(C)(C)c1ccc(/C=C/C(=O)N2CCCCC2)cc1	51.0*	-33.4%	?	-33.4%	81.5*
Nc1nonc1N/N=C/c1c(O)ccc2ccccc12	11.7	·	21.0%	-10.8%	24.3
Cc1ccc(Cn2cc(SCC(N)=O)c3ccccc32)cc1	11.7	·	?	?	-18.7
CCCCn1nc(C(=O)Nc2c(C)n(C)n(-c3ccccc3)c2=O)c2ccccc2c1=O	·	·	14.7µM*	?	·

Source: PubChem BioAssay (National Center for Advancing Translational Sciences (NCATS))
